# Measured values as given in PubChem BioAssay.
# Active and inactive are the calls of the source. Unless noted, no rule for the calls is given here.
# What was measured:
# [1] = anti-His antibody binders, primary screen, artefact control for SMM control protein annotation, biochemical, small-molecule microarray, 635 nm fluorescence (AID 1128); settings: anti-His Alexa647 antibody binding, higher = more signal;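 also: score merges feature fluorescence with signal-to-noise for each printed compound spot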
# [2] = tested on: Human papillomavirus type 1a E7 protein (residues 1-88); test: HPV1a E7 small-molecule binders, primary screen, biochemical, small-molecule microarray, residues 1-88, 635 nm (AID 1129); settings: small-molecule microarray binding, fluorescence 635 nm; higher = more signal
# [3] = target: Focal adhesion kinase 1 (Homo sapiens) (UniProt Q05397); test: small-molecule microarray binders of FAK, primary screen, biochemical, 635/667 nm fluorescence, BSA, DTT (AID 1130); settings: PTK2 binding, 635 nm fluorescence, higher = more signal;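 also: composite of spot emission at 667 nm and signal to noise over triplicate slides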
# [4] = tested on: Fibrinogen (Alexa647-labelled); test: fibrinogen binders on compound microarrays, profiling panel, artefact control for SMM control-protein annotation, biochemical, small-molecule microarray, 635/667 nm fluorescence (AID 1131); settings: fibrinogen-A647 binding fluorescence, higher = more signal;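 also: z-score merges 667 nm fluorescence with per-spot signal-to-noise over triplicate slides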
# [5] = target: Follistatin (Homo sapiens) (UniProt P19883); test: follistatin binders on small-molecule microarrays, primary screen, biochemical, small-molecule microarray, 635/667 nm fluorescence (AID 1132); settings: FST binding, 635 nm fluorescence, higher = more signal
# [6] = target: Fibroblast growth factor 2 (Homo sapiens) (UniProt P09038); test: FGF2 binders on small-molecule microarrays, primary screen, biochemical, small-molecule microarray, 635/667 nm fluorescence (AID 1133); settings: small-molecule microarray binding, FGF2, fluorescence 635/667; higher = more signal
# [7] = mitochondrial membrane potential change in A549 cells, profiling panel, cell-based, JC-1 fluorescence, basal, 24 h, 100 nL (AID 1138); settings: higher = more signal;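 also: A549 lung adenocarcinoma cells under basal conditions with no added stimulus; test concentration not given here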
# Lefty1 = Lefty1 binders on small-molecule microarrays, primary screen, biochemical, small-molecule microarray, 635/667 nm fluorescence (AID 1139); settings: small-molecule microarray binding, fluorescence 635/667; higher = more signal
# [8] = tested on: wheat germ agglutinin (Triticum aestivum), Alexa647-labelled; test: wheat germ agglutinin binders on compound microarrays, profiling panel, artefact control for SMM control-protein annotation, biochemical, small-molecule microarray, 635/667 nm fluorescence (AID 1140); settings: WGA-A647 binding, 635 nm fluorescence, higher = more signal;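 also: score merges 667 nm feature emission with signal to noise over triplicate slides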
# [9] = target: Luciferin 4-monooxygenase (Photinus pyralis) (UniProt P08659); test: firefly luciferase enzyme inhibitors, primary screen, biochemical, luminescence, purified enzyme, 2006 set (AID 1141); settings: SteadyGlo luminescence, 30 min, higher = more signal, called active from +8 up or from −8 down;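 also: cell-free assay with purified firefly luciferase at 100 ng per well in PBS; test concentration not given here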
# [10] = tested on: Wnt5a (protein binding on small-molecule microarray); test: Wnt5a binders on small-molecule microarray, primary screen, biophysical, 635/667 nm fluorescence (AID 1142); settings: 635 nm fluorescence, higher = more signal;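 also: fluorescence read at 667 nm with signal to noise per printed feature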
# [11] = cell viability in Huh7 cells, primary screen, cytotoxicity control for HCV replication inhibitor project, CellTiter-Glo luminescence, basal, 48 h (AID 1143); settings: Huh7 HCV replicon, higher = more signal, called active from +8 up or from −8 down;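 also: Huh7 hepatoma cells carrying a hepatitis C replication reporter with no stimulus; test concentration not given here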
# [12] = P. aeruginosa biofilm formation inhibitors, primary screen, PAO1 strain, BacTiter-Glo luminescence, LB-PBS (AID 1144); settings: 12 h, higher = more signal
# [13] = CREB reporter modulators without forskolin, primary screen, cell-based, PC12, CRE-LacZ reporter, unstimulated (AID 1145); settings: no forskolin, luminescence, 4.5 h, higher = more signal, called active from +8 up or from −8 down
# [14] = CREB reporter modulators under forskolin, primary screen, cell-based, PC12, CRE-LacZ reporter, forskolin-stimulated (AID 1146); settings: luminescence, 4.5 h, higher = more signal, called active from +8 up or from −8 down;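 also: PC12 cells with 6xCRE LacZ reporter stimulated by forskolin 10 µM; beta-galactosidase reporter signal reflecting CREB driven transcription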
# [15] = target: Streptavidin (Streptomyces avidinii) (UniProt P22629); test: streptavidin binders on small-molecule microarray, primary screen, artefact control for SMM compound annotation, biophysical, 635/667 nm fluorescence (AID 1147); settings: streptavidin binding, higher = more signal;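 also: signal reflects streptavidin binding to arrayed compounds as a control protein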
# [16] = small-molecule binders of probe aInhba, primary screen, biochemical, small-molecule microarray, 635/667 nm fluorescence (AID 1148); settings: higher = more signal;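 also: score merges 667nm spot fluorescence with signal-to-noise for antibody binding to printed compounds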
# Torsin-1A (Homo sapiens) [17] = target: Torsin-1A (Homo sapiens) (UniProt O14656); test: torsin A binders from cell lysate, primary screen, small-molecule microarray, wild-type, 635/667 nm (AID 1149); settings: COS7 hTOR1A-WT lysate, 635 nm fluorescence, higher = more signal
# Torsin-1A (Homo sapiens) [18] = target: Torsin-1A (Homo sapiens) (UniProt O14656); test: small-molecule binders of mutant TOR1A in lysate, primary screen, cell lysate, small-molecule microarray, COS7 lysate, 635/667 nm fluorescence (AID 1150); settings: COS7 hTOR1A mutant lysate, 635 nm fluorescence, higher = more signal;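 also: score pools 667 nm emission and signal to noise measuring lysate protein binding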
# [19] = tested on: Sonic hedgehog protein (Shh); test: small-molecule binders of Shh protein, primary screen, biochemical, small-molecule microarray, 635/667 nm fluorescence (AID 1151); settings: small-molecule microarray binding, 635 nm fluorescence; higher = more signal;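 also: Shh protein binding to compounds spotted on small-molecule microarray slides; score combines spot fluorescence intensity with signal-to-noise across triplicate slides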
# Chain of Focal adhesion kinase 1 (Homo sapiens) (Q05397 whole entry, looked up): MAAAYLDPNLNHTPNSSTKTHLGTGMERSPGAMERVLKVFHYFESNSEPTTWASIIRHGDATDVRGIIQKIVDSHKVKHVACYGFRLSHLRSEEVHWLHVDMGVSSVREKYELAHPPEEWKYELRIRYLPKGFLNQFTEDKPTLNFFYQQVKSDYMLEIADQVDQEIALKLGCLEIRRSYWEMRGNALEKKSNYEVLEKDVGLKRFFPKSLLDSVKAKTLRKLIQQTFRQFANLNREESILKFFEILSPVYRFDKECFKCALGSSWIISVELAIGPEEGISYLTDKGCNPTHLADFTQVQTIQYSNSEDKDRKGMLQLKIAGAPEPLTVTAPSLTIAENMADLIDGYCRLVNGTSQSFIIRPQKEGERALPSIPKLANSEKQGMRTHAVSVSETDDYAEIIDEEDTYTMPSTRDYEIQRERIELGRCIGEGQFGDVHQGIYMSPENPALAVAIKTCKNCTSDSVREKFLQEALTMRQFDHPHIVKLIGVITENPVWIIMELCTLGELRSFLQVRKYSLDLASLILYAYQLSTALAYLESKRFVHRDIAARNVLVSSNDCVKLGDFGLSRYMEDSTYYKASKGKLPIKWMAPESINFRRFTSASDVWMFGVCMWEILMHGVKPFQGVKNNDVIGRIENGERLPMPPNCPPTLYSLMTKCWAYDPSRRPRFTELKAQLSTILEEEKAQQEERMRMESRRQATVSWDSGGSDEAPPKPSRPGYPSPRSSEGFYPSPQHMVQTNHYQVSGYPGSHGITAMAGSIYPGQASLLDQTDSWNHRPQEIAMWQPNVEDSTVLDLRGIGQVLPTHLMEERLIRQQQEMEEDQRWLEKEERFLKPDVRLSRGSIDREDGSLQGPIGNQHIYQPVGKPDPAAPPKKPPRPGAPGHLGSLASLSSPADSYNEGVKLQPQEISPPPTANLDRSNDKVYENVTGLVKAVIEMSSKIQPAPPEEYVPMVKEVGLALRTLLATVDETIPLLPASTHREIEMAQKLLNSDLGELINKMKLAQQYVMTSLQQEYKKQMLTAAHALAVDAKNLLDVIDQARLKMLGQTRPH
# Chain of Streptavidin (Streptomyces avidinii) (P22629 whole entry, looked up): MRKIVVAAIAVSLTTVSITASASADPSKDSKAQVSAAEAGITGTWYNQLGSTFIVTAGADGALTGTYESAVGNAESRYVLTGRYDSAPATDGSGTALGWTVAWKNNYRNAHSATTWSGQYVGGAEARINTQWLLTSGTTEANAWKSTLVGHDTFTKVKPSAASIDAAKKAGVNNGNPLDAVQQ
# Chain of Fibroblast growth factor 2 (Homo sapiens) (P09038 whole entry, looked up): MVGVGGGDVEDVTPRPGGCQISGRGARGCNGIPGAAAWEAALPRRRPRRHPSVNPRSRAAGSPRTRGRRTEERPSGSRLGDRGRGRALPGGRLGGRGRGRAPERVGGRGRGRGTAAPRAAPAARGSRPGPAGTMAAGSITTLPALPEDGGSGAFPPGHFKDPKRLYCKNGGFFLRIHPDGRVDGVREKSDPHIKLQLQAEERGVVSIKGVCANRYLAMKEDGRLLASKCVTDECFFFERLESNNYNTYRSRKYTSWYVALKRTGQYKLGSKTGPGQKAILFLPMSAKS
# Chain of Follistatin (Homo sapiens) (P19883 whole entry, looked up): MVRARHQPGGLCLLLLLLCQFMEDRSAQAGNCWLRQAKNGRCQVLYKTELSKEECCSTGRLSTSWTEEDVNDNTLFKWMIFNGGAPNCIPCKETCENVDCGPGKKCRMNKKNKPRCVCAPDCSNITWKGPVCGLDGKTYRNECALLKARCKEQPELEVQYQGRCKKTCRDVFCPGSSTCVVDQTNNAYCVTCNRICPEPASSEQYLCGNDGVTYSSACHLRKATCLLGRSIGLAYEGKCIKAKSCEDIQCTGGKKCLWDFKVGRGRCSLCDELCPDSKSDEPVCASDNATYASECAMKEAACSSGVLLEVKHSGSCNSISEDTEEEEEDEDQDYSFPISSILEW
# Chain of Torsin-1A (Homo sapiens) (O14656 whole entry, looked up): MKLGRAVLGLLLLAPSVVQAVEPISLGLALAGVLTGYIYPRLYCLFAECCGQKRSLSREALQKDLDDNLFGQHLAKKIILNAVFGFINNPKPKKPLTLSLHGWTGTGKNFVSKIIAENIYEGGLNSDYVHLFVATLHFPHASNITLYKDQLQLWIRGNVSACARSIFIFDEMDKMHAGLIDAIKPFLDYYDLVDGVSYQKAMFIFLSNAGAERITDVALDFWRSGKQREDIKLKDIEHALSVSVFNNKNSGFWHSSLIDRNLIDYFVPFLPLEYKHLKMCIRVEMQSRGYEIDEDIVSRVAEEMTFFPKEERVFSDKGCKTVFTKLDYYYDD
# Chain of Luciferin 4-monooxygenase (Photinus pyralis) (P08659 whole entry, looked up): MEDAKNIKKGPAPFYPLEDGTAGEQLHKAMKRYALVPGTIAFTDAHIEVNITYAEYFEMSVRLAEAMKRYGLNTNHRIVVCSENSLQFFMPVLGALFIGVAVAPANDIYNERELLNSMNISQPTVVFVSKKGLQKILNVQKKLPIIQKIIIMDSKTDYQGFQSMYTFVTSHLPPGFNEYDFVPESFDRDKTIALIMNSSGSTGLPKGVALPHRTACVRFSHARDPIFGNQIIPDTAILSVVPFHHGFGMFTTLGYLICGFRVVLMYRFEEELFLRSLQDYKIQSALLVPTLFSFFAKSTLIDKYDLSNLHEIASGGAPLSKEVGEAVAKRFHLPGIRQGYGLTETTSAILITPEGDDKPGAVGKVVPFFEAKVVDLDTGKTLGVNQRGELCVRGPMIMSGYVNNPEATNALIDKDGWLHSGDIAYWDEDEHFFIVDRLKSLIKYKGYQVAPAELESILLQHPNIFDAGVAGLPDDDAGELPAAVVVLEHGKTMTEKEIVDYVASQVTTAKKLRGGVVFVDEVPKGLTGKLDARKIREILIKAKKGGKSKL
Structure (SMILES),composite z-score [1],composite z-score [2],composite z-score [3],composite z-score [4],composite z-score [5],composite z-score [6],z-score [7],composite z-score (Lefty1),composite z-score [8],z-score [9],composite z-score [10],z-score [11],z-score [12],z-score [13],z-score [14],composite z-score [15],composite z-score [16],composite z-score (Torsin-1A (Homo sapiens) [17]),composite z-score (Torsin-1A (Homo sapiens) [18]),composite z-score [19]
COC(=O)C1=CC(CCCO)=CC(C2CC2)N(Cc2cccc(OC(F)(F)F)c2)C=C1C(=O)OC (stereo not given),1,0.846,1.03,0.884,0.0058,-0.653,1.1,0.126,0.824,0.189 (inactive),0.172,-1.15 (inactive),-0.393 (inactive),-0.0243 (inactive),0.969 (inactive),0.307,0.0711,-0.38,0.497,-0.153
COCCOC(=O)N1C(=O)[C@@]2(c3cc(C#CC4=CCCCC4)ccc31)[C@H](C(=O)N1CCN(c3ncccn3)CC1)[C@H]1C(=O)O[C@H](c3ccccc3)[C@H](c3ccccc3)N1[C@@H]2c1ccccc1OCCO,0.353,1.18,0.377,0.936,1.18,0.956,-1.3,0.787,0.792,-1.22 (inactive),0.337,-5.9 (inactive),-2.51 (inactive),-2.11 (inactive),-1.32 (inactive),0.496,-0.0332,0.825,0.598,1.47
COc1ccc(CC[C@H](O)c2cccc(OCC(=O)OC(C)(C)C)c2)cc1,0.697,1.01,0.464,1.04,1.02,0.625,0.383,1.01,0.906,0.275 (inactive),0.42,-3.93 (inactive),-0.0717 (inactive),0.595 (inactive),-0.251 (inactive),1.77,0.156,0.584,0.977,1.37
COCCOC(=O)N1C(=O)[C@@]2(c3cc(C#Cc4ccc(OC)cc4)ccc31)[C@H](C(=O)N1CCCCCCC1)[C@H]1C(=O)O[C@H](c3ccccc3)[C@H](c3ccccc3)N1[C@@H]2c1ccccc1OCCO,0.32,1.21,0.628,0.495,1.49,1.54,-0.864,1.62,0.614,0.197 (inactive),1.15,-0.751 (inactive),-1.4 (inactive),-1.42 (inactive),0.323 (inactive),1.53,1.59,1.43,1.18,1.9
COCCOC(=O)N1C(=O)[C@@]2(c3cc(C#CCCO)ccc31)[C@H](c1ccc(O)cc1)N1[C@H](c3ccccc3)[C@H](c3ccccc3)OC(=O)[C@H]1[C@@H]2C(=O)N1CCc2cc(OC)c(OC)cc2C1,0.432,1.25,0.514,0.81,1.36,1.59,0.257,1.36,1.03,0.298 (inactive),0.565,0.0501 (inactive),-0.883 (inactive),-0.0647 (inactive),-1.05 (inactive),0.354,0.628,1.07,0.761,1.32
C=CCC(OC(C)=O)[C@@H]1[C@@H](N(Cc2ccc(-c3cccc(C(F)(F)F)c3)o2)C(=O)c2cccc3ccccc23)c2cc(OCCCO)ccc2N1C(=O)c1ccc2ccccc2n1 (stereo not given in full),-0.188,-0.696,-0.323,-0.0203,0.587,0.0226,-0.431,0.375,-0.0681,0.587 (inactive),-0.0713,-1.33 (inactive),-0.214 (inactive),-0.258 (inactive),0.0155 (inactive),-0.32,-0.024,0.17,-0.662,0.259
Cc1c(-c2ccc(-c3ccc(Cl)c(Cl)c3)o2)nc(-c2ccccc2)c2c1CO[Si]2(C(C)C)C(C)C,0.466,0.168,-0.0127,0.407,-0.161,-0.255,-0.777,0.351,0.284,-0.056 (inactive),-0.0882,-0.98 (inactive),0.163 (inactive),-0.882 (inactive),1.86 (inactive),-0.107,-0.179,-0.455,-0.474,0.426
C[C@@H](OCc1ccccc1)C1NC(=O)[C@@]23C(=O)N[C@@H](Cc4ccccc4)C2[C@H](C)[C@@]2(C)O[C@H]2C3/C=C/C/C=C\CNC(=O)[C@H](Cc2ccccc2)NC1=O (stereo not given in full),0.276,-0.197,-0.422,0.569,0.793,0.803,-0.227,0.557,-0.228,-3.26 (inactive),-0.0187,-3.97 (inactive),0.541 (inactive),5.48 (inactive),-0.164 (inactive),-0.85,0.0131,-0.258,0.293,1.07
CCCCC(O)C1C=CC2C(=O)NC(=O)C2N1Nc1ccc(Cl)cc1Cl (stereo not given),2.42,0.32,0.474,-0.0628,0.413,-0.596,-1.16,-0.654,0.87,-1.31 (inactive),-0.188,-1.19 (inactive),-0.441 (inactive),0.819 (inactive),-0.123 (inactive),0.27,0.166,-0.58,0.571,-0.614
CCCCC(O)C1C=CC2C(=O)NC(=O)C2N1Nc1ccccn1 (stereo not given),1.12,0.0748,0.205,-0.796,-0.117,0.256,-0.0561,-0.0094,0.135,-0.407 (inactive),-0.0034,0.294 (inactive),-0.314 (inactive),-0.133 (inactive),0.438 (inactive),0.0033,0.0225,0.477,0.203,-0.432
